A short description of assay [1]: compounds binding Alexa647 anti-His antibody – biochemical, small-molecule microarray, 635 nm fluorescence, artefact control for SMM control protein annotation, primary screen (AID 1128).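 Also: score merges feature fluorescence with signal-to-noise for each printed compound spot.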 The note with it: higher = more signal.
Assay [2] concerns Human papillomavirus type 1a E7 protein (residues 1-88). The assay can be described thus: HPV1a E7 small-molecule binders, primary screen, biochemical, small-molecule microarray, residues 1-88, 635 nm (AID 1129). The following applies: small-molecule microarray binding, fluorescence 635 nm; higher = more signal.
The target of assay [3] is Focal adhesion kinase 1 (Homo sapiens) (UniProt Q05397). The assay can be described thus: PTK2 protein binding on printed compound slides – biochemical, small-molecule microarray, 635/667 nm fluorescence, BSA, DTT, primary screen (AID 1130).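 Also: composite of spot emission at 667 nm and signal to noise over triplicate slides.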 The following applies: 635 nm fluorescence, higher = more signal.
Focal adhesion kinase 1 (Homo sapiens), sequence (Q05397 whole entry, looked up): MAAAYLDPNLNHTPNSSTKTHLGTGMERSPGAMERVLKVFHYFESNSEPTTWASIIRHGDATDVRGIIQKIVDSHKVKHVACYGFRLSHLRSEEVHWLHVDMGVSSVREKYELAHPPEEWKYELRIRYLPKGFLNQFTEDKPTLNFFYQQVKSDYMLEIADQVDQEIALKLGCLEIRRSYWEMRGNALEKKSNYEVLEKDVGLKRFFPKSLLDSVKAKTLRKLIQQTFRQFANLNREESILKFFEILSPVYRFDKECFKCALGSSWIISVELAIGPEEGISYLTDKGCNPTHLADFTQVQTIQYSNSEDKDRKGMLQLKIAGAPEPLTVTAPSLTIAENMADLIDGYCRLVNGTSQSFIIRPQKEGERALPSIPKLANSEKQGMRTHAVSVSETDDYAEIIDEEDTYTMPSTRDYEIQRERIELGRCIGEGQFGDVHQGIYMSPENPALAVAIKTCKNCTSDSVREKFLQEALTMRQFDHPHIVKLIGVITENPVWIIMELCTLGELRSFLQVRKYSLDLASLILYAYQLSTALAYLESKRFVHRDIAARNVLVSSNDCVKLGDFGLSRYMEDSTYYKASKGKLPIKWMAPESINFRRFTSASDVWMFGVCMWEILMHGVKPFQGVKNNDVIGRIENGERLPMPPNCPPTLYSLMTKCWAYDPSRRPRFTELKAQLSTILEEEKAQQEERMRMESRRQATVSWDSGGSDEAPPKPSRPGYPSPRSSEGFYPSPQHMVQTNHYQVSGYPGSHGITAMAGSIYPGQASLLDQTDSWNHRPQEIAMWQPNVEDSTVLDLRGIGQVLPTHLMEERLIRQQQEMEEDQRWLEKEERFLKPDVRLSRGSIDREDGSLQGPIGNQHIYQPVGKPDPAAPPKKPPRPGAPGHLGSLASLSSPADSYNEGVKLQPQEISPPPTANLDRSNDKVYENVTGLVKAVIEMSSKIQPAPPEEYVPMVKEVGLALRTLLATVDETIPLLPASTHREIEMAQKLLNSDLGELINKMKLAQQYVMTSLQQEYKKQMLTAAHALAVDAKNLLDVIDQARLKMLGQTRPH
The subject of assay [4] is Fibrinogen (Alexa647-labelled). The assay can be described thus: Alexa647-fibrinogen binding to printed small molecules – biochemical, small-molecule microarray, 635/667 nm fluorescence, artefact control for SMM control-protein annotation, profiling panel (AID 1131).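 Also: z-score merges 667 nm fluorescence with per-spot signal-to-noise over triplicate slides.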 The note with it: fibrinogen-A647 binding fluorescence, higher = more signal.
The target of assay [5] is Follistatin (Homo sapiens) (UniProt P19883). The assay can be described thus: FST protein binding to printed compounds – biochemical, small-molecule microarray, 635/667 nm fluorescence, primary screen (AID 1132). The following applies: 635 nm fluorescence, higher = more signal.
Follistatin (Homo sapiens), sequence (P19883 whole entry, looked up): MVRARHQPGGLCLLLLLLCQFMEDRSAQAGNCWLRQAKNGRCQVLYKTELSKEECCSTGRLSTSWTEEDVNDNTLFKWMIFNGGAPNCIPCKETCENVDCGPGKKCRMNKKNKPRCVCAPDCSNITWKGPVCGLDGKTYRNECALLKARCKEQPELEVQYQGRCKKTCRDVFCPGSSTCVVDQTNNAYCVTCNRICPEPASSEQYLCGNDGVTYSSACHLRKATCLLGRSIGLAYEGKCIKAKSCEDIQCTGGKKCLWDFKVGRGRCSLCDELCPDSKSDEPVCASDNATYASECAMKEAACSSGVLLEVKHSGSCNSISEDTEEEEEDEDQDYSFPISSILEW
Assay [6] has as its target Fibroblast growth factor 2 (Homo sapiens) (UniProt P09038). The assay can be described thus: basic fibroblast growth factor binding to printed compounds – biochemical, small-molecule microarray, 635/667 nm fluorescence, primary screen (AID 1133). The note with it: FGF2, fluorescence 635/667, higher = more signal.
The nature of assay [7]: JC-1 mitochondrial potential readout, lung cancer cells – cell-based, A549, JC-1 fluorescence, basal, 24 h, 100 nL, profiling panel (AID 1138).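 Also: A549 lung adenocarcinoma cells under basal conditions with no added stimulus; test concentration not given here.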 The following applies: higher = more signal.
In the next assay the test system is Lefty1. The assay can be described thus: Lefty1 protein binding to printed compounds – biochemical, small-molecule microarray, 635/667 nm fluorescence, primary screen (AID 1139). The note with it: fluorescence 635/667, higher = more signal.
The subject of assay [8] is wheat germ agglutinin (Triticum aestivum), Alexa647-labelled. The assay can be described thus: Alexa647-WGA lectin binding to printed small molecules – biochemical, small-molecule microarray, 635/667 nm fluorescence, artefact control for SMM control-protein annotation, profiling panel (AID 1140).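 Also: score merges 667 nm feature emission with signal to noise over triplicate slides.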 The following applies: WGA-A647 binding, 635 nm fluorescence, higher = more signal.

The target of assay [9] is Luciferin 4-monooxygenase (Photinus pyralis) (UniProt P08659). The assay can be described thus: inhibition of purified Photinus pyralis luciferase – biochemical, luminescence, purified enzyme, 2006 set, primary screen (AID 1141).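 Also: cell-free assay with purified firefly luciferase at 100 ng per well in PBS; test concentration not given here.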 The following applies: purified firefly luciferase, SteadyGlo luminescence, 30 min; higher = more signal, called active from +8 up or from −8 down.
Luciferin 4-monooxygenase (Photinus pyralis), sequence (P08659 whole entry, looked up): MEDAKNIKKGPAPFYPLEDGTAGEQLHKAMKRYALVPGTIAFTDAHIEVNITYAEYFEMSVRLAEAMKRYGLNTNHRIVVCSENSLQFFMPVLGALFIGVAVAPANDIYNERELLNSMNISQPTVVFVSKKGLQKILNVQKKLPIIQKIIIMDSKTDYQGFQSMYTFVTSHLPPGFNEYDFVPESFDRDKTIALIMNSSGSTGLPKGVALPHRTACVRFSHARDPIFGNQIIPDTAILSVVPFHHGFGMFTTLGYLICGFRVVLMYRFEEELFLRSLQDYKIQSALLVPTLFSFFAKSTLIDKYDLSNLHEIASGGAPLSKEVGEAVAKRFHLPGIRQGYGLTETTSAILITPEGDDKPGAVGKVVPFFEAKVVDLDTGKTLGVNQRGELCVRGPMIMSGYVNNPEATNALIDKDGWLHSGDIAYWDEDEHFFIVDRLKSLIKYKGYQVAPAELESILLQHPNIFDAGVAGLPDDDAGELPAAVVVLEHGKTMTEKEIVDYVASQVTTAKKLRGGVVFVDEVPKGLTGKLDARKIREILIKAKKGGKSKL

Data on 14 compounds can be found in PubChem BioAssay.

The structures appear in SMILES notation. Active and inactive are the calls of the source.

Fibroblast growth factor 2 (Homo sapiens), sequence (P09038 whole entry, looked up): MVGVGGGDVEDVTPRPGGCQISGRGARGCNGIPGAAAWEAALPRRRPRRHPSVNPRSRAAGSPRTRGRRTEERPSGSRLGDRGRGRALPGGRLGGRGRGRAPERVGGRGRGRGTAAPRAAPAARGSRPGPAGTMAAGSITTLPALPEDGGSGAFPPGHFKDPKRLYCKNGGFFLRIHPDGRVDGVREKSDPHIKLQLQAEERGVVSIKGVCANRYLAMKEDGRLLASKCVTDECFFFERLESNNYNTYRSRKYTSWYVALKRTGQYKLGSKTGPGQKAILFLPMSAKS

Consider `COc1cc2c(cc1O)C(c1ccc(CN3CCCC3)cc1)N(Cc1cccc(OC(F)(F)F)c1)CC2` (stereo not given), for which the composite z-score was 1.67 in assay [1]; 0.879 in assay [2]; -0.425 in [3]; 0.406 in [4]; 1.22 in assay [5]; 0.476 in assay [6]. For the same compound, the composite z-score stood at 0.242 with Lefty1 and 0.625 in [8]. Also, the z-score in assay [7] was -2.01; in assay [9], -1.37 (inactive).

On to `COCCOC(=O)N1C(=O)[C@@]2(c3cc(C#CC4(O)CCCCCC4)ccc31)[C@H](C(=O)N1CCc3cc(OC)c(OC)cc3C1)[C@H]1C(=O)O[C@H](c3ccccc3)[C@H](c3ccccc3)N1[C@@H]2c1ccc(O)cc1`, for which the composite z-score amounted to 2.17 in assay [1]; 1.23 in [2]; 0.427 in assay [3]; 0.853 in [4]; 1.26 in [5]; 1.1 in assay [6]. Besides, the composite z-score with Lefty1 was 0.594; in assay [8], 0.972. The z-score in assay [7] was -0.791; in assay [9], -0.604 (inactive).

`COCCCNC(=O)[C@@H]1c2ccccc2C(=O)N(C2CCCCC2)[C@H]1c1ccc(CO)cc1`: the composite z-score in assay [1] is 3.06; in assay [2] it was -0.668; in assay [3], 0.183; in [4] it was -0.927; in assay [5], -0.388; in [6], -0.658. In addition, the figures for the composite z-score (in the assay with Lefty1; in [8]) were -1.19 and -0.365, respectively. Also, the z-score was 0.705 in assay [7] and -0.0838 (inactive) in assay [9].

Turning to `COCCOC(=O)N1C(=O)[C@@]2(c3cc(C#CC4=CCCCC4)ccc31)[C@H](C(=O)N1CCN(c3ncccn3)CC1)[C@H]1C(=O)O[C@H](c3ccccc3)[C@H](c3ccccc3)N1[C@@H]2c1ccccc1OCCO`, the composite z-score amounted to 0.353 in assay [1]; 1.18 in assay [2]; 0.377 in assay [3]; 0.936 in assay [4]; 1.18 in [5]; 0.956 in assay [6]. Also, the composite z-score is 0.787 in the assay with Lefty1 and 0.792 in assay [8]. Further, the values for the z-score in assay [7] and in [9] were -1.3 and -1.22 (inactive), respectively.

As to `C=CCNC(=O)[C@@H]1[C@H]2C(=O)O[C@H](c3ccccc3)[C@H](c3ccccc3)N2[C@H](c2ccccc2OCCO)[C@@]12C(=O)N(C(=O)OCCOC)c1ccc(C#CCCO)cc12`, the composite z-score in [1] is 1.91; in assay [2], 1.21; in assay [3], 0.988; in assay [4] it was 0.414; in assay [5] it was 0.881; in [6], 1.29. Moreover, the composite z-score in the assay with Lefty1 amounted to 0.711; in assay [8] it was 0.971. Moreover, the z-score is -0.549 in assay [7] and -0.0405 (inactive) in assay [9].

Regarding `CO[C@H]1O[C@H](CO)[C@@H](OC(=O)Nc2ccc(C(F)(F)F)cc2)[C@H](OC(=O)Nc2ccccc2-c2ccccc2)[C@H]1OC(=O)Nc1ccccc1-c1ccccc1`, the composite z-score in assay [1] came out at 1.7; in assay [2] it was 1.26; in [3], 0.735; in assay [4], 1.04; in [5], 1.27; in assay [6] it was 0.686. For the same compound, the composite z-score turned out to be 0.617 in the assay on Lefty1 and 0.662 in assay [8]. Moreover, the z-score was -0.132 in [7] and -0.68 (inactive) in assay [9].

For `CCOC(=O)C[C@H]1[C@H](OC(=O)c2cc3ccccc3oc2=O)[C@@H](NC(=O)C2CCCCC2)c2cc(OCCCO)ccc2N1C(=O)Cc1ccc(OC)cc1`, the composite z-score in assay [1] was 0.737; in [2], 0.122; in [3], -0.207; in assay [4], 0.231; in assay [5], 0.722; in assay [6], 0.188. The composite z-score in the assay with Lefty1 is 0.646; in assay [8] it was 0.507. Besides, the z-score is 0.0812 in [7] and 0.696 (inactive) in assay [9].

For `COC(=O)C(CC#Cc1ccc2c(c1)[C@]1(C(=O)N2)[C@H](c2ccc(O)cc2)N2[C@H](c3ccccc3)[C@H](c3ccccc3)OC(=O)[C@H]2[C@@H]1C(=O)N1CCc2cc(OC)c(OC)cc2C1)C(=O)OC`, the composite z-score was 1.54 in assay [1]; 0.953 in assay [2]; -0.0453 in assay [3]; 0.742 in [4]; 1.36 in assay [5]; 1.17 in [6]. In addition, the composite z-score in the assay on Lefty1 amounted to 1.54; in assay [8], 0.384. The z-score in assay [7] is -0.654; in assay [9], -0.0494 (inactive).

For `CO[C@H]1O[C@H](CO)[C@@H](OC(=O)Nc2ccc(C(F)(F)F)cc2)[C@H](OC(=O)Nc2ccccc2-c2ccccc2)[C@@H]1OC(=O)Nc1ccccc1-c1ccccc1`, the composite z-score was 2.01 in [1]; 1.1 in assay [2]; 0.799 in [3]; 0.911 in [4]; 1.3 in assay [5]; 0.697 in [6]. The results for the composite z-score (with Lefty1; in assay [8]) were 1.08 and 1.04, respectively. For the same compound, the values for the z-score in assay [7] and in [9] were 0.284 and 0.798 (inactive), respectively.

As for `C#CCN=C(N)N`, the composite z-score in assay [1] was 0.468; in [2] it was 0.611; in [3], -0.0375; in assay [4] it was 0.802; in assay [5], 0.785; in [6], 0.388. In addition, the composite z-score worked out at 0.858 in the assay on Lefty1 and 0.299 in assay [8]. Moreover, the z-score is -0.317 in [7] and 0.523 (inactive) in assay [9].

Turning to `C=CCC(OC(C)=O)[C@@H]1[C@@H](N(Cc2cccc3ccccc23)C(=O)c2ccc(-c3ccccc3)cc2)c2cc(OCCCO)ccc2N1C(=O)c1ccc2ccccc2n1` (stereo not given in full), the composite z-score in [1] was 0.112; in assay [2], 0.263; in assay [3], 0.0785; in assay [4], 0.677; in assay [5], 0.537; in assay [6], -0.0329. Also, the composite z-score with Lefty1 came to 0.752; in assay [8], 0.922. Moreover, the results for the z-score in assay [7] and in assay [9] were -0.0419 and 0.222 (inactive), respectively.

For `CN(C)CCCNC(=O)[C@@]1(Cc2ccccc2I)c2ccccc2C(=O)N(Cc2ccccc2)[C@H]1c1ccc(CO)cc1`, the composite z-score stood at 1.88 in assay [1]; 1.26 in assay [2]; 0.658 in assay [3]; 0.512 in assay [4]; 1.28 in assay [5]; 1.58 in [6]. Besides, the composite z-score is 0.239 in the assay on Lefty1 and -0.0325 in [8]. The z-score in assay [7] was 0.893; in [9] it was 0.936 (inactive).

As for `COC(=O)[C@@]1(Cc2ccc(OC)cc2)[C@H]2c3cc(C(=O)N(C)C)n(Cc4ccsc4Br)c3C[C@H]2CN1C(=O)c1ccccc1`, the composite z-score is 1.74 in assay [1]; 1.09 in assay [2]; 0.957 in [3]; 0.862 in assay [4]; -0.244 in assay [5]; -0.29 in assay [6]. In addition, the composite z-score was -0.538 in the assay on Lefty1 and 0.669 in assay [8]. Moreover, the z-score was 0.292 in assay [7] and 1.05 (inactive) in assay [9].

`Cc1ccc(F)cc1S(=O)(=O)N[C@@H]1CCN(Cc2ccc3c(c2)OCO3)C1`: the composite z-score is -0.146 in [1]; -0.844 in [2]; -0.226 in [3]; 0.125 in assay [4]; 0.491 in assay [5]; 0.279 in [6]. Besides, the composite z-score with Lefty1 is 0.236; in [8], -0.0476. Besides, the results for the z-score in [7] and in [9] were 1.32 and -0.391 (inactive), respectively.
